Experimental findings from PubChem BioAssay (EPA / NIEHS) are described below.

Broadly, the AC50 is the midpoint of the concentration-response curve, whichever way the signal moves.

Calls of active or inactive are those of the source. How the source made its calls: active means hit-call score of the fitted dose curve at least 0.9, where 1 is the maximum; inactive means score below 0.9.

The nature of test [1]: ATG_GLI_CIS: Attagene CIS-FACTORIAL HepG2 Assay for human Zinc Finger Protein GLI1 (AID 2282945). The note with it: HepG2, Attagene cis-factorial reporter mRNA, GLI element; actives raise or lower the signal. A digest of the protocol: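 HepG2 cells transiently transfected with cis-promoter multiplexed reporter units report endogenous transcription factor activity. After 24 h chemical exposure, reporter mRNA was quantified by RT-PCR, 6-FAM labelling, HpaI digestion and capillary electrophoresis, with bidirectional fitting against DMSO.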

In test [2] the target is Bile acid receptor (Homo sapiens) (UniProt Q96RI1). Nature of the test: ATG_IR1_CIS: Attagene CIS-FACTORIAL HepG2 Assay for human Nuclear Receptor Subfamily 1 Group H Member 4 (NR1H4), IR1 submotif (AID 2282946). As to conditions: IR1 reporter transcription, actives raise or lower the signal. A digest of the protocol: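 Readout: reporter transcript levels by RT-PCR with fluorescent capillary electrophoresis, from HepG2 cells transiently transfected with multiplexed cis-regulated reporters and dosed 24 h. Gain- or loss-of-signal fitted versus DMSO negative control.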

Test [3] in a line: ATG_GRE_CIS: Attagene CIS-FACTORIAL HepG2 Assay for human Glucocorticoid Response Elements (GRE) (AID 2282947). As to conditions: HepG2 GRE cis-reporter, Attagene multiplex mRNA; actives raise or lower the signal. A digest of the protocol: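 HepG2, transient cis-reporter transfection, 24 h. Reporter mRNA: RT-PCR then CE, fluorescence. Fit both directions vs DMSO.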
Test [4] in a line: ATG_ISRE_CIS: Attagene CIS-FACTORIAL HepG2 Assay for human Interferon Regulatory Factor 1 (IRF1) binding to an Interferon-Stimulated Response Element (ISRE) (AID 2282948). The note with it: HepG2 ISRE cis-reporter (Attagene), mRNA transcription readout; actives raise or lower the signal. A digest of the protocol:
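Uses HepG2 liver cells transfected with cis-regulated reporters and measures mRNA 24 h post-dosing through RT-PCR, primer-extension labelling and capillary electrophoresis, with DMSO as negative control.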

Test [5] in a line: ATG_M_32_CIS: Attagene CIS-FACTORIAL HepG2 Assay for M32 Transcription Factor (Internal Marker) (AID 2282949).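 Further: background control marker of the multiplexed CIS panel rather than a real target.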 As to conditions: HepG2 Attagene cis-factorial M32 reporter, mRNA; actives raise or lower the signal. The procedure, abridged:
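Using DMSO as baseline, bidirectional curve fits were applied to reporter mRNA signals. These came from transiently transfected HepG2 cells exposed for 24 h, with RNA analysed by RT-PCR, FAM primer extension, HpaI digestion and CE.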

The nature of test [6]: ATG_M_06_CIS: Attagene CIS-FACTORIAL HepG2 Assay for M06 Transcription Factor (Internal Marker) (AID 2282950). As to conditions: HepG2 Attagene CIS-FACTORIAL M06 internal marker reporter; actives raise or lower the signal. A digest of the protocol: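 HepG2 cells transiently transfected with cis-regulated multiple reporter transcription units were exposed to chemical for 24 h; reporter mRNA was quantified by RT-PCR, 6-FAM primer labelling, HpaI digestion and capillary electrophoresis, fitted bidirectionally against DMSO.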

For test [7], the target named is Hypoxia-inducible factor 1-alpha (Homo sapiens) (UniProt Q16665). The test can be described thus: ATG_HIF1a_CIS: Attagene CIS-FACTORIAL HepG2 Assay for human Hypoxia Inducible Factor 1 (HIF1A) (AID 2282951). The note with it: HepG2 Attagene cis-factorial HIF1a reporter transcription; actives raise or lower the signal. A digest of the protocol:
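In this multiplexed cell assay, HepG2 cells bearing transfected cis reporters are dosed for 24 h and reporter mRNA is read by RT-PCR plus capillary electrophoresis; signal increases and decreases are both scored against DMSO.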

Test [8] addresses Hepatocyte nuclear factor 6 (Homo sapiens) (UniProt Q9UBC0). The test can be described thus: ATG_HNF6_CIS: Attagene CIS-FACTORIAL HepG2 Assay for human Hepatocyte Nuclear Factor 6 (HNF6) (AID 2282952). The note with it: HepG2 Attagene cis-factorial HNF6 reporter transcription; actives raise or lower the signal. A digest of the protocol: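 Readout: fluorescent reporter-transcript fragments resolved by capillary electrophoresis after RT-PCR, reflecting endogenous factor activity in transfected HepG2. Exposure 24 h. Gain or loss of signal fitted bidirectionally against DMSO.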

Test [9] deals with Heat shock factor protein 1 (Homo sapiens) (UniProt Q00613). Nature of the test: ATG_HSE_CIS: Attagene CIS-FACTORIAL HepG2 Assay for human Heat Shock Transcription Factor 1 (HSE) (AID 2282953). The note with it: HepG2 HSE cis-reporter, Attagene RNA transcription; actives raise or lower the signal. The procedure, abridged: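 HepG2 cells transiently transfected with multiple reporter transcription units under cis-regulatory promoter control, measuring endogenous transcription factor activity. After 24 h chemical exposure, reporter mRNA quantified by RT-PCR, fluorescent labelling, HpaI digestion and capillary electrophoresis; bidirectional fit versus DMSO.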

The nature of test [10]: ATG_MRE_CIS: Attagene CIS-FACTORIAL HepG2 Assay for human Metal Responsive Element (MRE) (AID 2282954). The note with it: HepG2 MRE cis-reporter transcription, Attagene multiplex; actives raise or lower the signal. The procedure, abridged: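 Readout: capillary electrophoresis of 6-FAM-labelled, HpaI-digested RT-PCR reporter products. System: HepG2 cells carrying transient multiplexed cis reporters, dosed 24 h. Analysis: bidirectional fit, DMSO baseline.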

The target of test [11] is Paired box protein Pax-6 (Homo sapiens) (UniProt P26367). The test can be described thus: ATG_Pax6_CIS: Attagene CIS-FACTORIAL HepG2 Assay for human Paired Box 6 (PAX6) (AID 2282956). As to conditions: HepG2 CIS-FACTORIAL PAX6 reporter transcription, RNA readout; actives raise or lower the signal. A digest of the protocol: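 DMSO-referenced bidirectional fits of reporter mRNA fluorescence; HepG2 with transient cis-promoter MRTUs, 24 h post-dose, RT-PCR plus capillary electrophoresis detection.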

The nature of test [12]: ATG_PXRE_CIS: Attagene CIS-FACTORIAL HepG2 Assay for human Pregnane X Receptor Element (PXRE) (AID 2282957). The note with it: HepG2 Attagene CIS-FACTORIAL PXRE reporter, mRNA; actives raise or lower the signal. The procedure, abridged:
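Read-out: fluorescence of reporter-specific RT-PCR products resolved by capillary electrophoresis, fitted bidirectionally relative to DMSO. Human HepG2 liver cells carried transfected cis-promoter reporter units and were exposed to chemicals for 24 h.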

Test [13] in a line: ATG_PPRE_CIS: Attagene CIS-FACTORIAL HepG2 Assay for human Peroxisome Proliferator-activated Response Element (PPRE) (AID 2282958). The note with it: HepG2 PPRE cis-element reporter, Attagene transcription factor profiling; actives raise or lower the signal. The procedure, abridged: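 Multiplexed reporter transcription units under cis-regulatory promoters were transfected into HepG2 cells to capture endogenous factor activity. A 24 h incubation preceded RNA isolation and fluorescent RT-PCR fragment analysis.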

Test [14] in a line: ATG_RORE_CIS: Attagene CIS-FACTORIAL HepG2 Assay for human RAR-related Orphan Receptor Element (RORE) (AID 2282959). The note with it: HepG2 Attagene cis-factorial RORE reporter, mRNA; actives raise or lower the signal. A digest of the protocol: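 Fluorescence intensity of reporter-specific cDNA fragments, separated by capillary electrophoresis, gives the signal. Source: HepG2 liver cells transiently transfected with cis-element reporters and exposed 24 h; DMSO-normalized bidirectional fit.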

Test [15] in a line: ATG_Sox_CIS: Attagene CIS-FACTORIAL HepG2 Assay for human SRY-box transcription factor (SOX) (AID 2282960). As to conditions: HepG2 Attagene cis-factorial SOX reporter, mRNA; actives raise or lower the signal. The procedure, abridged: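 After 24 h of chemical treatment, transfected HepG2 reporter cells are lysed for total RNA. Transcript levels come from RT-PCR with labelled primer extension and capillary electrophoresis, analysed bidirectionally versus DMSO.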

In test [16] the target is Transcription factor Sp1 (Homo sapiens) (UniProt P08047). Nature of the test: ATG_Sp1_CIS: Attagene CIS-FACTORIAL HepG2 Assay for human Specificity Protein 1 (Sp1) (AID 2282961). As to conditions: HepG2 Sp1 cis-reporter transcription, actives raise or lower the signal. A digest of the protocol: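 Sp1-driven reporter mRNA, read as capillary electrophoresis fluorescence after RT-PCR, in transiently transfected HepG2 cells dosed for 24 h; signal change in either direction relative to DMSO.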

Test [17] is described as follows: ATG_SREBP_CIS: Attagene CIS-FACTORIAL HepG2 Assay for human Sterol Regulatory Element Binding (SREBP) (AID 2282962). As to conditions: HepG2 Attagene cis-factorial SREBP reporter, mRNA; actives raise or lower the signal. A digest of the protocol:
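In this cis-format assay, HepG2 liver cells express reporters controlled by promoter elements responsive to native transcription factors. Exposure lasts 24 h; reporter mRNA fluorescence from capillary electrophoresis gives the signal, fitted bidirectionally against DMSO.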

Test [18] deals with Signal transducer and activator of transcription 3 (Homo sapiens) (UniProt P40763). The test can be described thus: ATG_STAT3_CIS: Attagene CIS-FACTORIAL HepG2 Assay for human Signal Transducer and Activator of Transcription 3 (STAT3) (AID 2282963). The note with it: HepG2, Attagene cis-factorial STAT3 reporter transcription; actives raise or lower the signal. The procedure, abridged: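 Uses human liver HepG2 transiently carrying cis-regulated reporter transcription units. Following 24 h dosing, reporter mRNA induction was detected by RT-PCR and capillary electrophoresis, analysed bidirectionally versus DMSO.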

The nature of test [19]: ATG_TA_CIS: Attagene CIS-FACTORIAL HepG2 Assay for human TA Basal Promoter (AID 2282964). As to conditions: HepG2 Attagene CIS-factorial TA basal promoter reporter; actives raise or lower the signal. The procedure, abridged:
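HepG2 cells transiently transfected with multiplexed cis-promoter reporter units, dosed 24 h. Reporter mRNA measured by RT-PCR, 6-FAM labelling, HpaI digestion and capillary electrophoresis; bidirectional fit versus DMSO baseline, serving as background control.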

Test [20] is described as follows: ATG_PBREM_CIS: Attagene CIS-FACTORIAL HepG2 Assay for human Phenobarbital-responsive Enhancer Module (PBREM) (AID 2282955). The note with it: HepG2 PBREM cis-reporter, Attagene multiplexed transcription; actives raise or lower the signal. The procedure, abridged: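 After a 24 h incubation with test chemical, transfected HepG2 cells yield total RNA; reporter-specific RT-PCR products are fluorescently labelled, HpaI-digested and resolved by capillary electrophoresis against ROX size standards.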

Sequence of Transcription factor Sp1 (Homo sapiens) (P08047 whole entry, looked up): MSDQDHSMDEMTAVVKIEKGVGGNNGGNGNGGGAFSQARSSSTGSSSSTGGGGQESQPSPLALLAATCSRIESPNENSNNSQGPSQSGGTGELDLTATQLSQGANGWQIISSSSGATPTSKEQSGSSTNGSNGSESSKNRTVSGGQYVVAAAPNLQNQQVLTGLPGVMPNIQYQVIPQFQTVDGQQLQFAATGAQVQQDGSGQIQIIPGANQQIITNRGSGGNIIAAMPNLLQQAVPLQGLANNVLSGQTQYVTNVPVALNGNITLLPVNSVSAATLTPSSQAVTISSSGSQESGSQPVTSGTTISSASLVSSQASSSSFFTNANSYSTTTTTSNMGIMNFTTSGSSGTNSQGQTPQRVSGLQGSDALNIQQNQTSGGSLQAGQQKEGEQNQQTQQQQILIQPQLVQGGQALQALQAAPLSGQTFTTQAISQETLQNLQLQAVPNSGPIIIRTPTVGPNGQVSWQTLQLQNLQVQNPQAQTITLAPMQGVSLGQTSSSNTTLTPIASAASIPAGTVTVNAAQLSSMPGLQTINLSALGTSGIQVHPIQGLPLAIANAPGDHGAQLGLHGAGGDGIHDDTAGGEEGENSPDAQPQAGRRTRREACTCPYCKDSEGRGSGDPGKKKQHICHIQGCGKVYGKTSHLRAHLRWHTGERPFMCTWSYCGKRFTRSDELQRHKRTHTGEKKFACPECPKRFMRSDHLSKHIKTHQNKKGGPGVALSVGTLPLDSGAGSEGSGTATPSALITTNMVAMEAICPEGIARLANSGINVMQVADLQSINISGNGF
Sequence of Signal transducer and activator of transcription 3 (Homo sapiens) (P40763 whole entry, looked up): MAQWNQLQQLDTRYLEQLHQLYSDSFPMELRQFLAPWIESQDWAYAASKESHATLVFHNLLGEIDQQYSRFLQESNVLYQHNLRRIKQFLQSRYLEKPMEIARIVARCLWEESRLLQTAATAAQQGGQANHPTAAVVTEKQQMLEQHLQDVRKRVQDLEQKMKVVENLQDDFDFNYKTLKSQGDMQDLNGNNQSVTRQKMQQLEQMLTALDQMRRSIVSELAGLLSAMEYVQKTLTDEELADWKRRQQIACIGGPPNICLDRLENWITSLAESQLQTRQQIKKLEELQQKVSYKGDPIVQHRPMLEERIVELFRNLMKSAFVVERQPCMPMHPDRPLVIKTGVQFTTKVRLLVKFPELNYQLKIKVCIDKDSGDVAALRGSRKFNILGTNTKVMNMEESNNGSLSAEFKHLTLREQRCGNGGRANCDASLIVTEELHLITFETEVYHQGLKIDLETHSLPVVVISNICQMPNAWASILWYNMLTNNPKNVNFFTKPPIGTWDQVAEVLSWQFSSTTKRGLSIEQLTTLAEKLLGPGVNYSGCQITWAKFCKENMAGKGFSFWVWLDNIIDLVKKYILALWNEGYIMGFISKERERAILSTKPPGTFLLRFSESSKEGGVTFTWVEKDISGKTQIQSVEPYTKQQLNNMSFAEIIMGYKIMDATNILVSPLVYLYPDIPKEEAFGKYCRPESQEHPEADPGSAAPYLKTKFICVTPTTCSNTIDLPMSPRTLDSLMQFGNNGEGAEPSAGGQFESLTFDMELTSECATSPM
Sequence of Bile acid receptor (Homo sapiens) (Q96RI1 whole entry, looked up): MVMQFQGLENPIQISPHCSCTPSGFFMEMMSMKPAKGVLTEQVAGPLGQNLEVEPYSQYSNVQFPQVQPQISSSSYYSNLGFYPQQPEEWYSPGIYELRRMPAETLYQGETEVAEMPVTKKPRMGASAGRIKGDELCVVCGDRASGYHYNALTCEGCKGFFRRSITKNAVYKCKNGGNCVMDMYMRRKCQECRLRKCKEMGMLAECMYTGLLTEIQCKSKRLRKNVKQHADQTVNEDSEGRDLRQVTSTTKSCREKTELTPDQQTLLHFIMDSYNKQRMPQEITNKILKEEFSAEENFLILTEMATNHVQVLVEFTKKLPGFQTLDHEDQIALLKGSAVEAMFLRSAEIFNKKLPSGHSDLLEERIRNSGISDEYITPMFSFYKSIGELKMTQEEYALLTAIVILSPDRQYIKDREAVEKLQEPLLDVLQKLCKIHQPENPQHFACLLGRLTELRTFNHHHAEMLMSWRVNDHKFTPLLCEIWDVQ
Sequence of Hepatocyte nuclear factor 6 (Homo sapiens) (Q9UBC0 whole entry, looked up, the tested form may be a part): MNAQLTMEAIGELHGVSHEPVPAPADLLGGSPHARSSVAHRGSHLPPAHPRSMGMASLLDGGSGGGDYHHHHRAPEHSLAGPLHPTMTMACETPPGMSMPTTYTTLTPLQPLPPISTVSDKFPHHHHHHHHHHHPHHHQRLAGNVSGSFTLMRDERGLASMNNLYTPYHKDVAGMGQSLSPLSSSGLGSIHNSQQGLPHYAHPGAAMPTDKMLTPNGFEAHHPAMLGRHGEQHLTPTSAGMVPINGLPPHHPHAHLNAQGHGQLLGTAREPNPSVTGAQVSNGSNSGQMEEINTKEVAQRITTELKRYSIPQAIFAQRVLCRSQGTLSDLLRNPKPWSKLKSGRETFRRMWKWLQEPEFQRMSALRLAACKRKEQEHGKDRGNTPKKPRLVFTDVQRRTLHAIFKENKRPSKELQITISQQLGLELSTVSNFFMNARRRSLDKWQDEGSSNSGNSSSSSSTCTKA
Sequence of Hypoxia-inducible factor 1-alpha (Homo sapiens) (Q16665 whole entry, looked up): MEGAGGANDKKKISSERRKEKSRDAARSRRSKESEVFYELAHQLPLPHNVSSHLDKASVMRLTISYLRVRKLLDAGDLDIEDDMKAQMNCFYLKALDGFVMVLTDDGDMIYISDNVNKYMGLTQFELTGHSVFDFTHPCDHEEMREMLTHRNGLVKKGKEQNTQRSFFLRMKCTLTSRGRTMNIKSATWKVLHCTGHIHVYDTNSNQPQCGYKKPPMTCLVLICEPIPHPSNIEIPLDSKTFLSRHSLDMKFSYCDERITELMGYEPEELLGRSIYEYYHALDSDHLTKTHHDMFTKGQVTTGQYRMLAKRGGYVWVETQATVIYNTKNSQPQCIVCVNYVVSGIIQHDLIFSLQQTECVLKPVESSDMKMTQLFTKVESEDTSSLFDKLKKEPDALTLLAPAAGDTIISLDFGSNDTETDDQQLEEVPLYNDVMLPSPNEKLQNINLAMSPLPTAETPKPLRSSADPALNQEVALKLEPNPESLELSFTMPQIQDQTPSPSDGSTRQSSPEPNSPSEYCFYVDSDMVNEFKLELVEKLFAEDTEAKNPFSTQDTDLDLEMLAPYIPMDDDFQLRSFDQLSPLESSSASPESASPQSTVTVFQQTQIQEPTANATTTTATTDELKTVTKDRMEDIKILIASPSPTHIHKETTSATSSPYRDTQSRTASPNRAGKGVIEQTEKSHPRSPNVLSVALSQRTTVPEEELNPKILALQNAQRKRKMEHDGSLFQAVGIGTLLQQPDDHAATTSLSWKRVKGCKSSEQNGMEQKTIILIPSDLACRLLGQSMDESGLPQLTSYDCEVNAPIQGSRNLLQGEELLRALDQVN
Sequence of Heat shock factor protein 1 (Homo sapiens) (Q00613 whole entry, looked up): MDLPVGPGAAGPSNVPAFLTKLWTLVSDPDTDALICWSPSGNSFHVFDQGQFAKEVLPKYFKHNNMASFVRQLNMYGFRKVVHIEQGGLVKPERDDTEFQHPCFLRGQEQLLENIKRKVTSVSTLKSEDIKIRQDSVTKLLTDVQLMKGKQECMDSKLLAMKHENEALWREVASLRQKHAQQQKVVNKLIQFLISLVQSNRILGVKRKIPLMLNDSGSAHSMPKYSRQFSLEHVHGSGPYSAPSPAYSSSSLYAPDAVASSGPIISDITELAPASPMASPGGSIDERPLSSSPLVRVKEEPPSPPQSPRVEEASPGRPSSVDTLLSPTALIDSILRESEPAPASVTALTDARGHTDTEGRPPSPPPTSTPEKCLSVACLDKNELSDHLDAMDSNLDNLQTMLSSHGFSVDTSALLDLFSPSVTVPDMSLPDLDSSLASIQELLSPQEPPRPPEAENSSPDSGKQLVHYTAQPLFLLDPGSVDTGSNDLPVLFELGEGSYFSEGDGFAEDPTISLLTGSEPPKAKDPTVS
Sequence of Paired box protein Pax-6 (Homo sapiens) (P26367 whole entry, looked up): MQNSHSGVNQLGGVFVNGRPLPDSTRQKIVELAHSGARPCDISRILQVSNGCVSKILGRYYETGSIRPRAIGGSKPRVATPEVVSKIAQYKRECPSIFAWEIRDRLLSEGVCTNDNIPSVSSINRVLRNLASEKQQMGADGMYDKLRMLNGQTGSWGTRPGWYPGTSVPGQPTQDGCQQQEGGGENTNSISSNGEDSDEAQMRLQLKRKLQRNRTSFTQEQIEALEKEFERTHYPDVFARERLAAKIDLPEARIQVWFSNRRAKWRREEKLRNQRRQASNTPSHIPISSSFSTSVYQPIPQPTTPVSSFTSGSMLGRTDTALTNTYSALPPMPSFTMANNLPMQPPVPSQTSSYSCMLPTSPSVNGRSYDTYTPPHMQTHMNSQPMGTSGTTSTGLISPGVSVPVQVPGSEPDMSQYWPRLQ

Turning to `O=c1cc[nH]cc1`, the result in test [1], in test [2], in test [3], in [4], in [5] and in test [6] was inactive. Besides, the call in test [7], in [8], in test [9], in [10], in test [11] and in [13] was inactive. The outcome in test [14], in [15], in test [16], in test [17], in test [18] and in test [19] was inactive. Further, the AC50 in [12] is 21 µM (active).

Consider `CCCCCC(=O)O[C@]1(C(C)=O)CC[C@H]2[C@@H]3CCC4=CC(=O)CC[C@]4(C)[C@H]3CC[C@@]21C`, for which the AC50 in test [1] is 57.7 µM (active); in test [3], 55.1 µM (active); in [4], 16.3 µM (active); in [7] it was 33.2 µM (active); in [9] it was 32 µM (active); in [10] it was 13 µM (active). For the same molecule, the AC50 is 22.8 µM (active) in [11]; 0.239 µM (active) in test [12]; 59.6 µM (active) in test [15]; 33.2 µM (active) in test [17]; 33.2 µM (active) in test [18]; 60 µM (active) in [19]. In addition, the molecule was called inactive in test [2], in [5], in test [6], in test [8], in [20] and in test [13]. Moreover, the molecule was classed as inactive in [14] and in test [16].

Turning to `CC(=N[Si](C)(C)C)O[Si](C)(C)C`, the call in [1], in test [2], in [3], in test [4], in test [5] and in test [6] was inactive. Moreover, the molecule was classed as inactive in test [7], in [8], in [9], in test [10], in [20] and in test [11]. For the same molecule, the molecule was called inactive in [12], in [13], in test [14], in test [15], in [16] and in test [17]. In addition, the outcome in test [18] and in test [19] was inactive.
